# According to PubChem BioAssay (NCI):
# The panel holds about 83,000 compounds, 20% with a hit somewhere; the sample as a whole holds those more often.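 Method: cells in 96-well plates; compound added at one concentration; 48 h incubation; percent growth measured; values under 10 scored active.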 Unmarked numbers belong to inactive results. Active and inactive are the calls of the source.
# Key:
# Test in all cases: NCI-60 one-dose screen, 48 h (100 = growth as untreated, 0 = no growth, -100 = all killed)
# Conditions in all cases: 10 µM unless noted
# RPMI-8226 leukemia = system: RPMI-8226 leukemia
# OVCAR-8 ovarian = system: OVCAR-8 ovarian
# OVCAR-5 ovarian = system: OVCAR-5 ovarian
# OVCAR-4 ovarian = system: OVCAR-4 ovarian
# IGROV1 ovarian = system: IGROV1 ovarian
# OVCAR-3 ovarian = system: OVCAR-3 ovarian
# HS 578T breast = system: HS 578T breast
# NCI/ADR-RES ovarian = system: NCI/ADR-RES ovarian
# T-47D breast = system: T-47D breast
# SK-OV-3 ovarian = system: SK-OV-3 ovarian
SMILES,growth (RPMI-8226 leukemia),growth (OVCAR-8 ovarian),growth (OVCAR-5 ovarian),growth (OVCAR-4 ovarian),growth (IGROV1 ovarian),growth (OVCAR-3 ovarian),growth (HS 578T breast),growth (NCI/ADR-RES ovarian),growth (T-47D breast),growth (SK-OV-3 ovarian)
O=C1Nc2cc(Cl)ccc2/C1=C\c1ccc(OCc2ccc(Br)cc2F)cc1,-24.3% (active),-36.7% (active),6.67% (active),-54.3% (active),-88.8% (active),-64.7% (active),-26.1% (active),-0.106% (active),-23.9% (active),
COc1cc(N=Cc2sc(Nc3nccs3)nc2O)cc(OC)c1OC,81.6%,81.2%,103%,82.9%,66%,82.8%,80.5%,78.4%,89.3%,
CS(=O)(=O)c1ccc(-n2cc(/C=C/C(=O)c3ccc(NC(=O)CO[N+](=O)[O-])cc3)c(-c3ccc(Cl)cc3)n2)cc1,108%,92.5%,97.7%,114%,94.4%,111%,83.6%,94.4%,104%,
CC1=C(C)C(=O)C(Nc2cccc(C(F)(F)F)c2)=C(Cl)C1=O,-3.12% (active),87.1%,100%,-80.4% (active),-7.2% (active),70.4%,87.6%,,-39% (active),
CCOC(=O)c1sc(NCC(=O)Nc2cccc([N+](=O)[O-])c2)c(C(=O)OCC)c1C,-31.6% (active),1.78% (active),-13.7% (active),-26% (active),-41% (active),-4.13% (active),-10.4% (active),,-10.9% (active),
COc1ccc(CNS(=O)(=O)/N=C2\NC(=O)NC2=C(Cl)Cl)cc1,15.3%,10.8%,37.2%,69.1%,43.5%,30%,44%,,44%,
CCC/C=C/C=C/C(=O)N[C@@H](Cc1cc(F)cc(F)c1)C(=O)N[C@@H]1C(=O)N2CCC[C@H]2C(=O)N2CCCC[C@H]2C(=O)N[C@@H](C)C(=O)N2C[C@H](C)C[C@H]2C(=O)O[C@H]1C,-0.71% (active),18.4%,24.6%,22.3%,40.8%,19.1%,31%,20.8%,15.9%,
COc1ccc(C(=O)/C=C/c2ccc(OCc3ccc(Cl)cc3)c(OC)c2)cc1OC,-2.25% (active),58.4%,100%,68.6%,73.5%,78.5%,82%,55.2%,50.6%,
Cc1[nH]nc2ncc(C#Cc3cncc(C(=O)Nc4ccc(CN5CCN(C)CC5)c(C(F)(F)F)c4)c3)cc12,29.9%,37.8%,20.5%,50.7%,1.84% (active),37.8%,9.15% (active),78%,32.6%,
O=C(c1ccc(O)cc1)C1[C@H](c2ccc(Cl)cc2)[C@@H](c2ccccc2)NC12C(=O)Nc1ccc(Cl)cc12 (some centres undefined),26.4%,47.7%,68.8%,47.1%,38.9%,33.1%,60.5%,36.2%,31.4%,
Cn1ccnc1C(=O)/C=C/c1ccc(NC(=O)Nc2ccc(Cl)cc2)cc1,63.2%,81.9%,110%,76.3%,96.7%,84.2%,77%,76.2%,62.7%,
NC(=O)c1c(NC(=O)c2ccc(C3CCCCC3)cc2)sc2c1CCC(=O)C2,-15% (active),14.8%,23.4%,-0.0254% (active),24.7%,22.4%,35.4%,,-5.15% (active),
CCOc1ccc2nc(NC(=O)c3ccc(C(F)(F)F)cc3)sc2c1,100%,107%,105%,107%,113%,109%,114%,,97.7%,
CN1CCc2c(sc3ncnc(N/N=C/c4ccc(Cl)c(Cl)c4)c23)C1,41.4%,31.8%,71.4%,20.9%,73.2%,71.5%,78.5%,29.6%,90.4%,
COc1cccc(NC2=CC(=O)C(C)=C(C)C2=O)c1,17.5%,16.9%,101%,-1.68% (active),40%,0.294% (active),112%,,47.7%,
O=C(Nc1nc2ccc(O)cc2s1)c1cccc(C(F)(F)F)c1,46.9%,55.5%,93.4%,63.6%,64.4%,67.2%,101%,,51.3%,
Cc1ccc(CNS(=O)(=O)/N=C2\NC(=O)NC2=C(Cl)Cl)cc1,14.5%,91.2%,96.7%,98.7%,101%,88.2%,66.1%,,48.7%,
O=C(CCCN1C(=O)/C(=C/c2ccccc2F)SC1=S)N1CCOCC1,75.1%,,94.5%,88.4%,84.4%,112%,99.4%,104%,45.6%,
COC1CCN(Cc2ccc3c(NNC(=O)c4cnccn4)nc4cc(F)ccc4n23)C1 (centres undefined),20.2%,,49.9%,21%,24.2%,5.16% (active),68.5%,24%,24.2%,38.1%
[Cl][Ru].c1ccc(-c2cc(-c3ccccn3)nc(-c3ccccn3)c2)cc1.c1ccc(-c2ccnc3c2ccc2c(-c4ccccc4)ccnc23)cc1,-41.8% (active),,18.3%,15.6%,-59.2% (active),-64.2% (active),-15.1% (active),93.7%,-11.4% (active),-12.1% (active)
CNC(=O)c1cc(-c2ccc(NC(=O)Nc3ccc(N4CCN(C)CC4)c(C(F)(F)F)c3)cc2)nc2cccnc12,-35.8% (active),-84% (active),-88.6% (active),-82.4% (active),-83.9% (active),,-55.7% (active),-21.6% (active),-18.8% (active),
CC(O)C(NC(=O)C1CCCN1C(=O)CNC(=O)C1CC(=O)NCC(=O)NC(Cc2c[nH]c3ccccc23)C(=O)NC(Cc2ccc(O)cc2)C(=O)NCC(=O)NC(CO)C(=O)NC(CCC(N)=O)C(=O)NC(Cc2c[nH]c3ccccc23)C(=O)N1)C(=O)NCC(=O)NC(CCC(N)=O)C(=O)NC(CCCNC(=N)N)C(=O)NC(CC(=O)O)C(=O)O (centres undefined),83.5%,,110%,99.8%,105%,102%,102%,104%,106%,106%
COc1ccccc1/C=C/C=N/NC1=NC2C(S1)N(C)C(=O)N2C (centres undefined),10.6%,,52.3%,72%,46%,-12% (active),3.97% (active),28.9%,31.2%,32.9%
CCCC(=O)NC(c1cccc(N(C)C)c1)c1cc(C)c2cccnc2c1O (centres undefined),63.8%,,87.4%,53.1%,40%,8.33% (active),71.4%,22.6%,56.6%,56.5%
CC(C)Sc1nc(Nc2ccc(S(N)(=O)=O)cc2)c(C#N)c(-c2ccc(F)cc2)n1,58.1%,,67.3%,,,,,32.5%,,
Cc1ccc2c(n1)C(=O)C(Cl)=C(Nc1cccc(C(C)C)c1)C2=O,2.88% (active),,109%,22.6%,22.1%,3.53% (active),43.1%,,3.43% (active),
CN(C)CCCOc1c2ccc(Cl)cc2nc2c1oc1ccccc12,-22.1% (active),,4.62% (active),1.72% (active),-8.93% (active),-10.4% (active),5.22% (active),3.15% (active),13.5%,-8.76% (active)
CCOC(=O)c1sc(N)c(C(=O)OCC)c1C,42.3%,,67.6%,62%,56.9%,70.5%,30.9%,,7.83% (active),
Nc1c(C(=O)Nc2ccc(Cl)cc2)sc2nc(-c3cnccn3)cc(-c3cccs3)c12,85.1%,,66.2%,61.3%,74.2%,62.7%,47.1%,68.3%,96.7%,74.1%
C=C1CC[C@H]2[C@@](C)(CCC3OC(c4ccc(OCc5cn(C6CC(OC(C)=O)C(OC(C)=O)C(COC(C)=O)O6)nn5)cc4)OC[C@]32C)[C@@H]1/C=C/C1=CCOC1=O (some centres undefined),41.2%,,97.4%,72.7%,89.2%,81.9%,75.7%,92.8%,40%,
